± gives the standard deviation of the averaged measurements. Whole data set: some 25,000 sequences, median “ln(normalized median fluorescence intensity)” near 8.9, cut for the highest 2% near 10. What follows is part of a selection rich in the highest values, with near analogues and random picks from the rest.
Each sequence was assayed on PfAP2-LT AP2 domain (GST-tagged) (assay: gcPBM binding intensity (ln(normalized median fluorescence intensity)); higher = stronger DNA binding).
Outline: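 Binding of GST-tagged P. falciparum DNA-binding domains, expressed in E. coli and used at about 25 μg on average, was carried out for 1 h in 1× PBS containing 1% milk, 0.2 mg/ml BSA, 0.5% salmon testes DNA and 0.03% Triton X-100. The target was an Agilent 4 × 180k array of primer-extended double-stranded 36-bp intergenic genomic probes plus negative controls, read with Alexa488 anti-GST antibody at 488 nm. Binding intensity is the highest Masliner-normalised natural-log median intensity across replicate spots of either probe orientation.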

Row | Sequence | gcPBM binding intensity (ln)
1 | GATATAAACGTATATGTACATATATATATATATATA [GTGCAC_negctrl_site186] | 10.1 ± 0.38
2 | TATACACATATATAAACACACAAAAAAAAAAAAAAA [CACACA_site7041] | 8.88 ± 0.49
3 | GTTATTGAAAAAATAGTGCAATATAACAAAGTAAAA | 8.85 ± 0.48
4 | CCCACTAAAAAACACACACACACACCCATATATATA [CACACA_site6140] | 10.31 ± 0.078
5 | AAATTGAATTAGTTAACACACAACTTTTATTTCATA [CACACA_site2840] | 8.74 ± 0.4
6 | ATTATGTGCCAATACACACACACATCTATATTTATA [CACACA_site6359] | 9.67 ± 0.18
7 | TGGAGATTTTTAAAGACACACAGGTAAGAATAATAA [CACACA_site1582] | 8.77 ± 0.47
8 | TGGAACCTTTAAAATACACACCCAAATCCTTTGAAA [CACACA_site7671] | 8.69 ± 0.35
9 | GTATATATATACCATTGTACTTTCGTAAAAATATTT [XGTACX_site4846] | 8.8 ± 0.4
10 | TCTTTATTATTCGCCACACACATATAAATATAAATA [CACACA_site7441] | 8.93 ± 0.4
11 | TATATATATATATAAACACACATAAATATAAATATA [CACACA_site1121] | 9.01 ± 0.32
12 | GAACCTTTAAAATACACACCCAAATCCTTTGAAATA [CACACA_site3630] | 8.88 ± 0.42
13 | AGATAGATACATACACGTACATATATATATACACAT [XGTACX_site4755] | 9.18 ± 0.35
14 | ACAAAAGGGGAATACACACACATATATATATATATA [CACACA_site2215] | 10.33 ± 0.071
15 | CACATACAGACATACACACATACACATATACGCATA [CACACA_site1745] | 9.61 ± 0.36
16 | TATATATGTTCAATATGTACATATATATAAGTGTAT [XGTACX_site5157] | 8.79 ± 0.41
17 | TATATACAGAAACACACACACACATATATATATATA [CACACA_site2247] | 10.15 ± 0.057
18 | GCATAAATCAAACACACACACATATATATATATATA [CACACA_site2422] | 10.3 ± 0.15
19 | AGTATACATATATATACACACATATATATATATATA [CACACA_site300] | 9.83 ± 0.34
20 | CTCTTGTCATTTTGCACACACACATGGATAGGTTAT [CACACA_site5655] | 9.81 ± 0.33
21 | AAATTTATAAAGAACACACACATATATATATATATA [CACACA_site48] | 10 ± 0.21
22 | AGTATAAAATTTGGTTGTACATTTTTAAAAAAATTA [XGTACX_site7519] | 8.29 ± 0.42
23 | TTAAATAAGTAATTATGTACATATAATATTCTTTAT [XGTACX_site5280] | 8.6 ± 0.42

Row | Sequence | gcPBM binding intensity (ln)
24 | AAAAAATCACGACACACACACACACTAAAAAAAAAA [CACACA_site6792] | 10.1 ± 0.2
25 | CGGACATACTAACGGACACACGTAAGAAAAAAAAAG [CACACA_site4504] | 9.05 ± 0.64
26 | TATTTTTATTTTACATTATTTGTTTATAATTCTTAA [CACACA_negctrl_site1358] | 8.53 ± 0.57
27 | AAAAAAAAAAAAGAAACACACATATATATATATATA [CACACA_site140] | 9.9 ± 0.071
28 | TATACGCATATATACACACACATATATATATATATA [CACACA_site3416] | 10.1 ± 0.11
29 | TATACAGATAAATACACACACACATATATATATATA [CACACA_site4845] | 10.3 ± 0.25
30 | TACTAAGAAGTATTTACACACCAACAAGGCGAAAAA [CACACA_site2944] | 8.88 ± 0.44
31 | ATATACATATTCTTGTGTACATAAAAATTTATATAT [XGTACX_site8726] | 8.74 ± 0.35
32 | CATACACATACACATACACACGCATAGAAACATACG [CACACA_site8666] | 9.55 ± 0.51
33 | TTCTATTCACATTTTACACACGTCCATCGCATTTTA [CACACA_site3453] | 9.44 ± 0.46
34 | TATTCCCCCCAACACACACACACACCGACATACCAC [CACACA_site8723] | 10.8 ± 0.26
35 | ATAAGGATCAGACACAAACACACATATATATATATA [CACACA_site558] | 10.1 ± 0.13
36 | AATAATAAACACAATCAAATAAAATATGAAATATAA [GTGCAC_negctrl_site307] | 8.84 ± 0.49
37 | AAAAATGAAAGGTGTACACATACAAACATAGAAAGA [CACACA_site5020] | 9.38 ± 0.52
38 | TATATATATGGACACACACACACATATATATATATA [CACACA_site6121] | 10.3 ± 0.23
39 | CACACGCACGAACACACACACACACGCACGCACATA [CACACA_site6305] | 10.4 ± 0.13
40 | ATTATGCTACAAGGAGAACACACAATTGCCACTTTT [CACACA_site8673] | 9.1 ± 0.46
41 | TTTGAGATAAAAGACTGTACTTAGAATGTATAAAAA [XGTACX_site203] | 8.48 ± 0.6
42 | CACGCGAACATACATACACACACATATATATATATG [CACACA_site7951] | 9.69 ± 0.35
43 | TATCTCATAGTATACACACACACACCCACCCATATA [CACACA_site1739] | 10.1 ± 0.11
44 | TGCAATTGTAAAGGCGCACACATATATATATATATA [CACACA_site4894] | 10.2 ± 0.13
45 | AATGTAGGTTTATTTACACACAAATATAGATATATA [CACACA_site6825] | 8.96 ± 0.4
46 | ATATAAGTTTTTTCTCAAAAAGTATAACGAGCATGA [CACACA_negctrl_site1375] | 8.6 ± 0.4

Row | Sequence | gcPBM binding intensity (ln)
47 | AAGAAAAGAAACAAAAAAAAAAAGAAATAAAAGGAA [TGCATGCA_negctrl_site171] | 8.61 ± 0.62
48 | ATATATATTTATATATGTACATATTTTTGTGTATTT [XGTACX_site1183] | 9.14 ± 0.44
49 | TACGAAATCATATGTACACACACATATATATATATA [CACACA_site5216] | 9.8 ± 0.14
50 | AACTGCAAAAAAAGACGTACAAATTATTAATTGCAA [XGTACX_site8929] | 8.88 ± 0.54
51 | TTAATAACAAAATAAACACACATATATAAATACCCA [CACACA_site4960] | 9.11 ± 0.4
52 | AAAAAAAAAAAACACACACACACATACACATACATA [CACACA_site2858] | 10.1 ± 0.22
53 | AGTTTGTCAATCAACACACACCTATTTATTATAGAT [CACACA_site7777] | 9.1 ± 0.37
54 | TATAAACACCCATATAAACACACATATAAACCAACA [CACACA_site8790] | 9.31 ± 0.28
55 | AAAAAAAAAAGAAACACACACATATATATATATAAT [CACACA_site5052] | 9.44 ± 0.35
56 | CATATAAAAATGTGCACACACACACCGATATATATT [CACACA_site4940] | 9.95 ± 0.17
57 | TAAATTAAAAAAAATACACACACACCGACACATATA [CACACA_site9084] | 9.84 ± 0.26
58 | TTCATTTTTTAAGCATCACACACGAAAGAACAAAGT [CACACA_site1122] | 8.98 ± 0.33
59 | AAAAAAAAAAGACACACACACAAAAAAAGATATATA [CACACA_site6645] | 9.9 ± 0.38
60 | CATACACGCGGACACACACACACACGCATATATAAC [CACACA_site6427] | 10.1 ± 0.23
61 | AAAAAAATAAAAAATATATAAATAATTAATACATGT [GTGCAC_negctrl_site633] | 8.62 ± 0.59
62 | AATAAATAAATACATCTCAGTATATAAACAAACAAA [CACACA_negctrl_site1604] | 8.89 ± 0.51
63 | CCATAAAAAGGATACACACACACACCCACATATATA [CACACA_site903] | 10.1 ± 0.32
64 | TTTAACGTTGAATATACACACATATATATATATATA [CACACA_site3698] | 9.55 ± 0.042
65 | TTTTCTTCATAAATGCTGCACTGGTTTAAGCATGAT | 8.6 ± 0.46
66 | ACCTGAAGAGTCAAACGTACAAATATTATAAAATGA [XGTACX_site3188] | 8.77 ± 0.59
67 | ACTAAATAAATAAATATAATATATAAATATGTATGT [TGCATGCA_negctrl_site583] | 8.78 ± 0.43
68 | TACATACATACATACACACACACATATAAATACATA [CACACA_site4626] | 10.1 ± 0.4
69 | TATTAATTTATATCAACACACAAAATCAATATACTT [CACACA_site1757] | 8.7 ± 0.42

Row | Sequence | gcPBM binding intensity (ln)
70 | TTATTATTAAGACACACACACAAAAAAAAAAAAAAA [CACACA_site6805] | 9.26 ± 0.46
71 | AAAGAAAAAAAAAAAAAAAAAAAAAAAATTATACAT [CACACA_negctrl_site7] | 8.45 ± 0.64
72 | ATAAGATTATACAATTGTACGTTGTTCAAGATAAGG [XGTACX_site191] | 8.8 ± 0.42
73 | TATATTATTTTATATTGTACATACCAAATATTATAT [XGTACX_site1693] | 8.68 ± 0.41
74 | CATATAAATAAACACACACACACATATATATATATA [CACACA_site5309] | 10.06 ± 0.064
75 | TATAAAATTACATTTTGTCATTTATTTTTTCCCACT [TGCATGCA_negctrl_site110] | 8.54 ± 0.63
76 | TTTACATTAAATCACGCACACAAAAAAAAAAAAAAA [CACACA_site2418] | 8.94 ± 0.37
77 | GGTACATACAAACACACACACAAAAAAAAAAAAATA [CACACA_site1577] | 9.65 ± 0.4
78 | AACACATACAAACACACACACAAAAAAAAAAAAAAA [CACACA_site393] | 9.65 ± 0.49
79 | ACAAGAACAGAACGTACACACACATATATATATATA [CACACA_site9143] | 10.175 ± 0.0071
80 | AATTTGAAATATGTGGTGCAGTTATATAATATGTTT [GTGCAC_site9885] | 8.87 ± 0.41
81 | AAGCATACATCAAGCACACACACACCCACACCCACA [CACACA_site372] | 10.3 ± 0.42
82 | AAAAAAAAAATATACACACACATATAAATATAAATA [CACACA_site7574] | 9.34 ± 0.42
83 | GAATACACCACGCACACACACTTGAGAAAAAATAAA [CACACA_site7747] | 9.66 ± 0.47
84 | AAGAAAATAGGGTTCATAGGATTATACTTTTGGAAT [TGCATGCA_negctrl_site80] | 8.59 ± 0.54
85 | TTTTACACTTTTTTTTGTACACACTAAAAAGATTAA [XGTACX_site8407] | 8.59 ± 0.52
86 | TATCTCATAGTATACACACACACACGCGCACATATA [CACACA_site6917] | 10.1 ± 0.3
87 | AGTATACACGAACACACACACACATATATAAATATA [CACACA_site6913] | 10.2 ± 0.4
88 | AAAAAATATATATTAACACACACACTAATAAAAAAA [CACACA_site8366] | 9.56 ± 0.17
89 | GTAGACTGAAACCACACACACATATATAAATATATT [CACACA_site6433] | 9.68 ± 0.38

Reference: the supplement of paper PMC11417369
